In all, about 360,000 compounds went through this assay and about 6,200 (1.7%) were called active. This excerpt belongs to a sample that is enriched for actives. A number with no mark means an inactive call.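 Rule for the calls: active = inhibition of at least 50% at 20 µM; inactive = the rest.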
Assay: inhibition of PEG-3 promoter activity – cell-based, HeLa, luciferase luminescence, primary screen (AID 588405)
Conditions: HeLa PEG-Prom luciferase reporter, overnight, at 20 µM, stronger effect = higher value

With `COC(=O)c1ccc(OCC(=O)NC(C)(C)C)cc1` as the compound, how does the inhibition read?
Its inhibition is -42.5%.

Which inhibition does the source give for `Cc1cc(NC(=O)COC(=O)/C=C/c2ccc(C)o2)no1` here?
Its inhibition is 6.71%.

For `CN(Cc1ccccc1)C(=O)c1cccc(C(=O)N(C)Cc2ccccc2)c1`, which inhibition is on record?
Its inhibition is 8.74%.

With `Cc1ccc(S(=O)(=O)N(C)C)cc1NC(=O)c1ccc(-n2cncn2)c([N+](=O)[O-])c1` as the compound, how does the inhibition read?
Its inhibition is 6.01%.

For `NC(c1csc(NC(=O)Nc2cccc(C(F)(F)F)c2)n1)C1CCCCC1` (stereo not drawn), which inhibition is on record?
Its inhibition is 111% (active).

For `COc1cc(C(O)c2nc(-c3cnn(C)c3)cs2)ccc1F` (stereo not drawn), which inhibition is on record?
Its inhibition is 9.83%.

Which inhibition does the source give for `O=C(CN1CCCCCC1)NCCN1C(=O)S/C(=C\c2ccccc2Cl)C1=O` here?
The inhibition was 3.28%.

With `COc1ccc(-c2csc3ncnc(N4CCN(S(=O)(=O)c5ccccc5C#N)CC4)c23)cc1` as the compound, how does the inhibition read?
The inhibition was 33.6%.

With `O=C(N/N=C\c1cccnc1)c1cc(-c2ccccc2)nc2c(Cl)cccc12` as the compound, how does the inhibition read?
Its inhibition is 32.6%.

Which inhibition does the source give for `CN(Cc1ccc(C(F)(F)F)cc1)C(=O)[C@H]1O[C@@H](n2cnc3c(N)ncnc32)[C@H](O)[C@@H]1O` here?
The inhibition was 6.54%.

Which inhibition does the source give for `Cc1ccc(-c2cnc(C(O)c3cccc(C)c3C)[nH]2)cc1` (stereo not drawn) here?
The inhibition was -14.4%.

With `Cc1ccc(F)c(S(=O)(=O)NC(=O)C2(C)CCN2C(=O)CCc2cccs2)c1` (stereo not drawn) as the compound, how does the inhibition read?
The inhibition was -1.22%.

Which inhibition does the source give for `Cc1nc(Nc2ccc3c(c2)OCCO3)c2nnn(Cc3ccccc3Cl)c2n1` here?
Its inhibition is 54.7% (active).

Which inhibition does the source give for `Cc1cccc(CNC(=O)c2sc(=O)n(Cc3ccccc3C)c2C)c1` here?
Its inhibition is 3.15%.

For `O=C(O)c1ccccc1-c1cccc2nncn12`, which inhibition is on record?
The inhibition was -2.07%.

Which inhibition does the source give for `Cc1nnc(NC(=O)C(c2ccccc2)c2ccccc2)s1` here?
The inhibition was -0.94%.

For `O=C(O)CCN1C(=O)CC2(CCCCC2)C1=O`, which inhibition is on record?
The inhibition was -1.96%.

With `CC1(C(=O)Nc2ccccc2Br)CCN1C(=O)CC1CC1` (stereo not drawn) as the compound, how does the inhibition read?
The inhibition was 3.67%.

Which inhibition does the source give for `COc1cc(CNc2ncnc3c2ncn3[C@H]2CN(Cc3cccs3)C[C@@H](CO)O2)cc(OC)c1OC` here?
The inhibition was 10.1%.

Which inhibition does the source give for `O=C(Nc1cccc2ccccc12)NC1CC1` here?
The inhibition was 6.64%.

With `O=C(Nc1ccc2c(c1)OCCO2)C(C1CC1)N1CCC(Cc2ccccc2)CC1` (stereo not drawn) as the compound, how does the inhibition read?
Its inhibition is -10.2%.

For `O=C(O)c1ccc(N/N=C/c2ccc3ncccc3c2)cc1`, which inhibition is on record?
The inhibition was 70.7% (active).

With `CC1(Oc2ccc(Cl)cc2)CCN(Cc2csc3ccccc23)C1` (stereo not drawn) as the compound, how does the inhibition read?
Its inhibition is -17.9%.

Which inhibition does the source give for `O=[N+]([O-])/C=C/c1ccc2c(ccn2Cc2ccccc2)c1` here?
The inhibition was 107% (active).

Which inhibition does the source give for `O=C(CSc1nnc(COc2ccc(Cl)cc2)n1Cc1ccco1)N1CCNC1=O` here?
Its inhibition is 6.82%.

Which inhibition does the source give for `CCc1nc2c(OCc3ccc(Cl)cc3Cl)cccn2c1N(C)C(=O)C(C)C` here?
Its inhibition is 14.2%.

For `C=CC[C@@H](CC(=O)N[C@@H](CO)Cc1ccccc1)C(=O)N[C@H](COC(=O)[C@H](CC=C)CC(=O)OC(C)(C)C)Cc1ccccc1`, which inhibition is on record?
Its inhibition is 59.8% (active).

For `CCCCN(C=O)c1c(CC)nc2c(OCc3ccccc3C(=O)OC)cccn12`, which inhibition is on record?
The inhibition was 13.7%.

Which inhibition does the source give for `Cc1cc(O)ccc1-c1cc(C(=O)NCc2cc(C(F)(F)F)cc(C(F)(F)F)c2)[nH]n1` here?
Its inhibition is 5.2%.

Which inhibition does the source give for `S=C(NCCCc1cnc[nH]1)NCCCN(Cc1ccc(Cl)c(Cl)c1)c1ccc(Br)cn1` here?
The inhibition was 98.4% (active).

For `Cc1ccc(C)c(NC(CC(=O)c2ccccc2)C(=O)OCC(=O)c2cccs2)c1` (stereo not drawn), which inhibition is on record?
Its inhibition is -74.6%.

Which inhibition does the source give for `Cc1ccc(N2C(=O)CC(NCc3ccc4c(c3)OCO4)C2=O)cc1Cl` (stereo not drawn) here?
The inhibition was -15.9%.

For `Cc1c(NS(=O)(=O)c2cccc(C(=O)Nc3ccc(SC(F)F)cc3)c2)c(=O)n(-c2ccccc2)n1C`, which inhibition is on record?
The inhibition was 34.6%.

For `O=C1c2ccccc2C(c2nc3ccccc3[nH]2)N1c1ccccc1` (stereo not drawn), which inhibition is on record?
Its inhibition is 2.93%.

Which inhibition does the source give for `COc1ccc(-c2cc(C(=O)NCCCN3CCCC3=O)c3ccccc3n2)cc1OC` here?
Its inhibition is -2.28%.

For `COC(=O)c1ccc(/C=C2/C(=O)Oc3ccccc32)cc1`, which inhibition is on record?
Its inhibition is 11.1%.

For `O=C(NNC(=O)c1ccccc1O)c1ccccc1O`, which inhibition is on record?
Its inhibition is 23.7%.

With `Cc1cccc(CS(=O)(=O)c2ncc(Cl)c(C(=O)Nc3ccc(F)cc3)n2)c1` as the compound, how does the inhibition read?
The inhibition was 108% (active).

With `CCCCn1c(N)c(N2CCOCC2)c(=O)n(CC(=O)NCCc2ccccc2)c1=O` as the compound, how does the inhibition read?
Its inhibition is 2.61%.

For `O=C(NCCN1CCOCC1)c1ccc2c(c1)N(Cc1cccc(Cl)c1)C(=O)c1ccccc1S2(=O)=O`, which inhibition is on record?
Its inhibition is 23.8%.

With `CC1CCCN(C(=O)CN2C(=O)c3ccccc3S2(=O)=O)C1` (stereo not drawn) as the compound, how does the inhibition read?
Its inhibition is -95%.

With `O=C(c1ccccc1)N1CCN(c2cc(-c3ccccc3)nc3cc(-c4cccc(Cl)c4)nn23)CC1` as the compound, how does the inhibition read?
The inhibition was 16.8%.

Which inhibition does the source give for `Cc1cc(C(=O)CCl)c(C)n1CC1COc2ccccc2O1` (stereo not drawn) here?
The inhibition was 103% (active).

Which inhibition does the source give for `CSc1nc(N)c(C#N)c(-c2ccccc2Cl)c1C#N` here?
Its inhibition is 53.6% (active).

Which inhibition does the source give for `CCCNC(=O)C1(C)CCN(Cc2csc(-c3ccc(Cl)cc3)n2)C1` (stereo not drawn) here?
Its inhibition is -23.7%.

With `CCC(C)Cn1c(O)cc2nn(-c3nc4ccccc4s3)c(=O)c-2c1C` (stereo not drawn) as the compound, how does the inhibition read?
Its inhibition is 96.7% (active).

For `CSc1nnnn1-c1c(C)cc(C)cc1C`, which inhibition is on record?
The inhibition was 7.96%.

With `CC1CN(Cc2ccccc2)C(=S)NC1=O` (stereo not drawn) as the compound, how does the inhibition read?
The inhibition was -2.37%.

For `CCOC(=O)CNC(=O)/C(=C\c1ccc(F)cc1)NC(=O)c1ccccc1`, which inhibition is on record?
The inhibition was 10.4%.

Which inhibition does the source give for `Cc1oc2cc(Br)c(O)c(Br)c2c1C(=O)c1ccccc1` here?
Its inhibition is -69.5%.

Which inhibition does the source give for `COCc1cc(=O)n2[nH]c(C)c(-c3ccccc3)c2n1` here?
Its inhibition is 2.19%.

For `CCOc1cc(NS(=O)(=O)c2ccc(OC)cc2)c(OCC)cc1NC(C)=O`, which inhibition is on record?
The inhibition was 11.6%.

Which inhibition does the source give for `Cc1ccc2sc(N(CCN(C)C)C(=O)/C=C/c3cccs3)nc2c1C` here?
The inhibition was 19.8%.

With `COc1ccc(S(=O)(=O)N2CCCCC2c2cc(C(=O)NCc3ccc(F)cc3)no2)cc1` (stereo not drawn) as the compound, how does the inhibition read?
The inhibition was 15.3%.

With `N/C(=N/O)c1cccn1Cc1ccccc1[N+](=O)[O-]` as the compound, how does the inhibition read?
Its inhibition is 3.69%.

For `CCN(CC)CCC(c1cc(OC)c(OC)c(OC)c1)c1c(OC)cc(OC)c2c(-c3ccccc3)cc(=O)oc12` (stereo not drawn), which inhibition is on record?
Its inhibition is 27.4%.

Which inhibition does the source give for `CC(C)C[C@H]1CN([C@@H](Cc2ccccc2)CN2CCC[C@@H]2CN2C(=O)C(=O)NC[C@@H]2Cc2ccc(O)cc2)C(=O)C(=O)N1CCc1ccccc1` here?
Its inhibition is -8.17%.

Which inhibition does the source give for `CNC(=O)c1[nH]cnc1C(=O)N[C@@H](CC(C)C)C(=O)OCc1ccccc1` here?
Its inhibition is 4.89%.

Which inhibition does the source give for `CN(C)C(=O)CCc1ccc2c3c([nH]c2c1)[C@]1(CCC2CCCC2)[C@@H](C(=O)N2CCOCC2)C[C@H](CC(=O)NCc2ccco2)C(=O)N1CC3` here?
Its inhibition is 0.84%.

For `CC(=O)Nc1ccc(Nc2c3ccccc3nc3ccccc23)cc1`, which inhibition is on record?
The inhibition was 106% (active).

For `O=C(/C=C/c1ccc(Cl)c([N+](=O)[O-])c1)c1ccc(O)cc1`, which inhibition is on record?
Its inhibition is 104% (active).

Which inhibition does the source give for `O=C(Nc1nnc(-c2ccc(F)cc2)s1)c1c(F)cccc1Cl` here?
Its inhibition is -27.2%.

With `O=S(=O)(c1ccccc1)N1CCC(c2ccccc2)CC1` as the compound, how does the inhibition read?
Its inhibition is 6.2%.

For `C#Cc1cc(N2CCN(C(=O)c3ccoc3)CC2)n2nc(-c3cccc(Cl)c3)cc2n1`, which inhibition is on record?
The inhibition was 79.3% (active).

With `COc1ccc(/C=C/C(=O)c2c(O)cc(OC)cc2OC)cc1` as the compound, how does the inhibition read?
Its inhibition is -132%.

For `O=C(NCc1ccc(F)cc1)c1cc(C2CCCCN2C(=O)c2cccs2)on1` (stereo not drawn), which inhibition is on record?
Its inhibition is 12.7%.

With `CCOC(=O)C1(Cc2ccccc2C)CCCN(C(=O)c2ccc(COC)o2)C1` (stereo not drawn) as the compound, how does the inhibition read?
The inhibition was -235%.

With `COc1ccc(NC(=O)/C(N=Nc2cccc(S(=O)(=O)Nc3ccc(SC(F)F)cc3)c2)=C(\C)O)cc1` as the compound, how does the inhibition read?
The inhibition was 50.3% (active).

For `Cc1cccnc1C(NC(=O)C1CCN(Cc2ccc(Cl)c(Cl)c2)CC1)c1ccc(Cl)cc1` (stereo not drawn), which inhibition is on record?
Its inhibition is 2.43%.

With `COc1ccc(C(CC(=O)Nc2ccc(C)cc2)NC(=O)C(F)(F)F)cc1` (stereo not drawn) as the compound, how does the inhibition read?
Its inhibition is 3.66%.

For `CN(C(=O)CN1CCN(c2cc(-c3ccc(OCc4ccccc4)cc3)ncn2)CC1)c1ccccc1`, which inhibition is on record?
The inhibition was -2.84%.

For `CCCCSc1[nH]c(=O)c(C(=O)OCC)cc1C#N`, which inhibition is on record?
Its inhibition is 3.02%.

Which inhibition does the source give for `CCOC(=O)c1ccc(NC(=O)c2nc[nH]c2C(=O)NCc2ccccc2)cc1` here?
The inhibition was 32.4%.

Which inhibition does the source give for `COc1ccccc1Cc1c(-c2ccc(Cl)cc2)nc2ccc(Cl)cn12` here?
The inhibition was -200%.

With `O=C1N=C(N2CCc3ccccc3C2)S/C1=C\c1ccc(O)cc1` as the compound, how does the inhibition read?
Its inhibition is -5.21%.

Which inhibition does the source give for `CN(C(=O)CCN1C(=O)/C(=C/c2ccccc2F)SC1=S)C1CCS(=O)(=O)C1` (stereo not drawn) here?
The inhibition was 6.96%.

Which inhibition does the source give for `O=C(CCl)Nc1ccc(Sc2ccc(NC(=O)CCl)cc2)cc1` here?
The inhibition was 99.8% (active).

Which inhibition does the source give for `CCOc1ccc2[nH]c(=S)sc2c1` here?
Its inhibition is -57%.

Which inhibition does the source give for `CCCC(=O)N1CCC1(C)C(=O)NCc1ccc(SC)cc1` (stereo not drawn) here?
The inhibition was -5.97%.

For `Cc1ccccc1NC(=S)N(CCCN1CCOCC1)Cc1cccs1`, which inhibition is on record?
Its inhibition is -3.16%.

For `CCOC1=C2[C@@H](CN(S(=O)(=O)c3ccc(C)cc3)[C@H]2c2ccccc2F)[C@H]2C(=O)N(Cc3ccccc3)C(=O)[C@H]2C1`, which inhibition is on record?
Its inhibition is 6.76%.

With `O=S1(=O)CC(N2CCN(CCO)CC2)CN1C1CCCC1` (stereo not drawn) as the compound, how does the inhibition read?
Its inhibition is -8.51%.

Which inhibition does the source give for `CCNC(=O)C1CCCN(C(=O)c2cc(F)ccc2C)CC1` (stereo not drawn) here?
Its inhibition is 2.54%.

For `CC(C)(C)CC(=O)Nc1nc(C(N)Cc2ccc(C(F)(F)F)cc2)cs1` (stereo not drawn), which inhibition is on record?
The inhibition was 102% (active).

With `Cc1ccc(C(O)c2ncc(-c3ccccc3F)[nH]2)cc1F` (stereo not drawn) as the compound, how does the inhibition read?
The inhibition was -67.5%.

Which inhibition does the source give for `Cc1cccc2nc(CSc3nc4[nH]ncc4c(=O)n3-c3cccc(Cl)c3)cc(=O)n12` here?
Its inhibition is 38.6%.

With `Cc1cc2oc3ccc(NCCC4CCCN4C)cc3c(=O)c2cc1C` (stereo not drawn) as the compound, how does the inhibition read?
Its inhibition is 103% (active).

With `CC(=O)N(CN1C(=O)C2CC=CCC2C1=O)c1cccc(Cl)c1` (stereo not drawn) as the compound, how does the inhibition read?
Its inhibition is 12%.

Source: PubChem BioAssay AID588405 (Sanford-Burnham Center for Chemical Genomics, 2011)
